Reference: PubChem BioAssay (NCATS)
Active and inactive are the calls of the source. The rule behind the calls is not given here.

Test system: HIV-1 nucleocapsid protein NCp7 (binding to TG oligonucleotide)
Test: HIV Nucleocapsid (AID 346);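 note: potency is for inhibitors that block NC binding and lower polarization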
Details: HIV-1 NC / fluorescein-TGTGTGTG probe, fluorescence polarization
How it was run: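 10 nM TG4xF probe with 100 nM nucleocapsid protein in high-salt Hepes pH 7.5 (250mM NaCl) containing 1uM ZnCl2 and reducing agents. Compound inhibition of binding was read as fluorescein polarization after 1 hr at room temperature.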
Potency is the fitted concentration of half-maximal effect.

SMILES | Potency
FC(F)(F)c1ccccc1-c1cncnc1NCc1ccccc1 | > 20 µM (inactive)
COc1cccc(-c2cc(NCc3cccc(C)c3)ncn2)c1 | > 20 µM (inactive)
COCCn1c(=O)c(-c2cccs2)nc2cnc(OCc3ccccc3)nc21 | > 20 µM (inactive)
N#Cc1ccccc1-c1ccc2ncnc(NC3CC3)c2c1 | > 20 µM (inactive)
Cc1ccccc1-c1nccc(-n2ccnc2)n1 | > 20 µM (inactive)
COCCn1c(=O)c(-c2ccccc2)nc2cnc(N3CCN(C)CC3)nc21 | > 20 µM (inactive)
O=C(c1ccco1)N1CCC2(CCCN(c3ccncc3)C2)CC1 | > 20 µM (inactive)
COc1ccc(Oc2ncc3nc(-c4ccccc4)c(=O)n(CCC#N)c3n2)cc1 | > 20 µM (inactive)
COc1cccc(Cn2c(=O)c(-c3ccc(Cl)cc3)nc3cncnc32)c1 | > 20 µM (inactive)
O=C(c1cc(C(F)(F)F)cc(C(F)(F)F)c1)N1CCC2(CCCN(Cc3ccccc3)C2)CC1 | > 20 µM (inactive)
COc1cccc(-c2nc(NCc3ccc(OC)cc3OC)c3ccccc3n2)c1 | > 20 µM (inactive)
Cn1c(=O)c(-c2ccccc2)nc2cnc(OCc3ccccc3)nc21 | > 20 µM (inactive)
CN(C)c1ncc2ncc(=O)n(CCc3ccccc3)c2n1 | > 20 µM (inactive)
Cc1noc(C)c1C(=O)N1CCC2(CC1)CCN(C(c1ccccc1)c1ccccc1)CC2 | > 20 µM (inactive)
CCNc1ncc2nc(-c3ccccc3)c(=O)n(C)c2n1 | > 20 µM (inactive)
CC(=O)N1CCC2(CC1)CCN(c1cccc(-c3ccccc3)c1)CC2 | > 20 µM (inactive)
COc1cccc(Cn2c(=O)c(-c3cccs3)nc3cncnc32)c1 | > 20 µM (inactive)
CN(C)c1ncc2nc(CCc3ccccc3)c(=O)n(C[C@H]3CCCO3)c2n1 | > 20 µM (inactive)
COC(=O)N1CCC2(CCCN(Cc3ccccc3)C2)CC1 | > 20 µM (inactive)
O=c1cnc2cnc(N3CCNCC3)nc2n1Cc1cccs1 | > 20 µM (inactive)

SMILES | Potency
COc1ccc(C(=O)N2CCC3(CC2)CN(c2ccc(-c4ccccc4)cc2)C3)cc1 | > 20 µM (inactive)
CN1CCN(c2nc(-c3ccc(N(C)C)cc3)nc3ccccc23)CC1 | > 20 µM (inactive)
CN1CCN(c2ncc3nc(-c4cccc(C#N)c4)c(=O)n(CCC#N)c3n2)CC1 | > 20 µM (inactive)
COCC(=O)N1CCC2(CC1)CN(c1ccncc1)C2 | > 20 µM (inactive)
N#CCCn1c(=O)c(CCc2ccccc2)nc2cnc(Oc3cccc(Cl)c3)nc21 | > 20 µM (inactive)
Cc1noc(C)c1-c1nccc(Nc2ccc(F)cc2)n1 | > 20 µM (inactive)
N#CCCn1c(=O)c(-c2cccs2)nc2cnc(N3CCOCC3)nc21 | 4.26 µM (active)
CN(C)c1ccc(-c2cc(NCc3cccnc3)ncn2)cc1 | > 20 µM (inactive)
CN(C)c1ncc2nc(-c3cccs3)c(=O)n(C[C@H]3CCCO3)c2n1 | > 20 µM (inactive)
N#CCCn1c(=O)c(-c2ccc(F)cc2)nc2cnc(Oc3cccc(Cl)c3)nc21 | > 20 µM (inactive)
COc1ccc2[nH]cc(CCNc3cc(-c4ccc5c(c4)OCO5)ncn3)c2c1 | > 20 µM (inactive)
COc1ccc(Oc2ncc3nc(CCc4ccccc4)c(=O)n(CCC#N)c3n2)cc1 | > 20 µM (inactive)
COc1ccc(-n2c(=O)c(C)nc3cnc(OC)nc32)cc1 | > 20 µM (inactive)
N#Cc1ccc(CN2CC[C@@]3(CCCN(S(=O)(=O)c4ccccc4)C3)C2)cc1 | > 20 µM (inactive)
Cc1noc(C)c1-c1cc(NCc2ccccc2)ncn1 | > 20 µM (inactive)
COc1ccc(-c2nc3cnc(N4CCNCC4)nc3n(C)c2=O)cc1 | > 20 µM (inactive)
COc1ccc(Oc2ncc3ncc(=O)n(C)c3n2)cc1 | > 20 µM (inactive)
COc1ccc(-n2c(=O)c(-c3cccs3)nc3cnc(N4CCN(C)CC4)nc32)cc1 | > 20 µM (inactive)
Cn1cccc1C(=O)N1CCC2(CCCN(C(=O)Nc3cccc(C#N)c3)C2)CC1 | > 20 µM (inactive)
